Among all 320,000 compounds or so, about 22,000 (6.9%) were called active. About 27% were inconclusive and are not listed. Calls come from the whole dose curve; as a rule, active = well fitted inhibition curve with a large enough effect; inconclusive = small, poorly fitted or top-dose-only effect, or another doubt; inactive = no such curve, though single readings can be large or run the other way. The full list was thinned out, with actives kept by preference.
Test: Primary qHTS for delayed death inhibitors of the malarial parasite plastid, 96 hour incubation
Settings: P. falciparum luciferase reporter growth; series mostly up to 28.7 µM; activity change, negative = inhibition: at the top concentration
Procedure, shortened: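 Compounds incubated with erythrocytes infected by luciferase-expressing P. falciparum (2% hematocrit, 0.05% parasitemia final) for 96 hours, 37 C in 5% CO2. Growth inhibition scored as decreased luciferase luminescence.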
With `O=C(COC(=O)Cn1[nH]c(=O)c2ccccc2c1=O)Nc1ncc(Cl)cc1Cl` the “activity change, negative = inhibition” value was 25.8% (inactive).
In the case of `CCOc1ncccc1C(=O)NNC(=O)c1cccc(S(=O)(=O)Nc2ccccc2OC)c1`, the “activity change, negative = inhibition” value is reported as 9.01% (inactive).
For `CCOC(=O)C1=C(C)NC(=S)NC1c1cccs1` (configuration not stated), the “activity change, negative = inhibition” value was 16.8% (inactive).
For `COc1ccc(CNS(=O)(=O)c2ccc(NC(=O)N3CCCCC3)cc2)cc1`, the “activity change, negative = inhibition” value was -9.06% (inactive).
With `CCOCCCNC(=O)C(NC(=O)CNC(=O)c1ccccc1)c1ccc(C)cc1` (configuration not stated) the Potency was 9.28 µM (active).
In the case of `O=C(NC1Cc2ccccc2C1)c1cc(COc2cccc(C(F)(F)F)c2)on1`, the “activity change, negative = inhibition” value is reported as -18.1% (inactive).
In the case of `NS(=O)(=O)c1ccc(Nc2nc(-c3ccccc3)cs2)cc1`, the “activity change, negative = inhibition” value is reported as 20.4% (inactive).
With `CC1=CC(C)(C)N(C(=O)CSc2nnc(-c3ccccc3)o2)c2ccc(C)cc21` the Potency was 13.1 µM (active).
For `COC(=O)CNC(=O)c1ccccc1F`, the “activity change, negative = inhibition” value was 9.78% (inactive).
In the case of `CCOCCCNC(=O)C1(O)c2cc(Br)ccc2NC(=O)N1c1ccc(C)c(C)c1` (configuration not stated), the “activity change, negative = inhibition” value is reported as 14.5% (inactive).
With `COc1cc(/C=C/C(=O)O)cc(S(=O)(=O)Nc2ccccc2C(=O)NCCc2ccccc2)c1OC` the “activity change, negative = inhibition” value was 24.5% (inactive).
With `Cc1ccc(NC(=S)N/N=C2/CCCc3c(C)cc(C)cc32)cc1` the “activity change, negative = inhibition” value was -20.2% (inactive).
For `O=C(CCn1c(SCC(=O)c2ccccc2)nc2ccccc2c1=O)NCc1ccc(F)cc1`, the “activity change, negative = inhibition” value was 0% (inactive).
For `COc1ccc(NC(=O)C(CC(C)C)NC(=O)C2CCC(C)CC2)cc1` (configuration not stated), the “activity change, negative = inhibition” value was -1.4% (inactive).
For `N#Cc1cccc(CN2CCC(=O)N([C@H](CO)c3ccccc3)CC2)c1`, the “activity change, negative = inhibition” value was -14.1% (inactive).
For `COc1cccc(N2C(=O)C3CCCN3C2c2ccc(F)cc2)c1` (configuration not stated), the Potency was 10.4 µM (active).
For `Cc1cc(C)c(S(=O)(=O)c2ccc(F)cc2C)c(=O)[nH]1`, the “activity change, negative = inhibition” value was -2.87% (inactive).
With `COc1ccc(OC)c(NC(=O)c2ccc3c(c2)CCN3S(C)(=O)=O)c1` the “activity change, negative = inhibition” value was 4.71% (inactive).
For `COc1ccc(C(=O)N2CCC(C(=O)Nc3ccc(C)cc3)CC2)cc1`, the “activity change, negative = inhibition” value was -19.5% (inactive).
For `CC(=O)Nc1ccc(NC(=O)CSC2=NS(=O)(=O)c3ccccc3N2)cc1`, the “activity change, negative = inhibition” value was 66% (inactive).
With `CCc1nc2ccc(C(=O)N3CCN(c4cccc(Cl)c4)CC3)cc2nc1CC` the Potency was 7.38 µM (active).
In the case of `CN(CC(=O)Nc1ccc(Cl)cc1)C(=O)CNC(=O)c1ccc2ccccc2c1`, the “activity change, negative = inhibition” value is reported as 34.5% (inactive).
With `NS(=O)(=O)c1ccc2nc(NC(=O)CS(=O)(=O)c3ccc(F)cc3)sc2c1` the “activity change, negative = inhibition” value was -3.76% (inactive).
With `COc1ccc2[nH]cc(CCN3C(=O)c4ccc(C(=O)O)cc4C3=O)c2c1` the “activity change, negative = inhibition” value was 33.5% (inactive).
For `CN(CC(=O)Nc1c(Cl)cccc1Cl)C(=O)CNC(=O)C1CCCCC1`, the “activity change, negative = inhibition” value was -12.9% (inactive).
In the case of `CC(/C=C/C1(O)C(C)CC(=O)CC1(C)C)OC1OC(CO)C(O)C(O)C1O` (configuration not stated), the “activity change, negative = inhibition” value is reported as 57.5% (inactive).
For `CSc1nc(C)nc(C2CC2)c1C#N`, the “activity change, negative = inhibition” value was 10.3% (inactive).
With `COc1cc(CN2CCC(n3nccc3NC(=O)CCCc3ccccc3)CC2)ccc1O` the “activity change, negative = inhibition” value was 15.5% (inactive).
With `COc1c(O)ccc2c1CN1CCc3cc4c(cc3C1C2)OCO4` (configuration not stated) the Potency was 3.29 µM (active).
In the case of `Cc1c(Cl)cccc1NC(=O)NCc1ccc(C)n1C`, the “activity change, negative = inhibition” value is reported as 8.99% (inactive).
In the case of `Cc1ccc(S(=O)(=O)N2CCCC2C(=O)NCc2ccco2)cc1` (configuration not stated), the activity change, negative = inhibition is reported as -13.6% [at 5.75 µM] (inactive).
With `COc1ccccc1CN(C)C(=O)C1(c2ccc(Cl)cc2)CC1` the Potency was 9.28 µM (active).
In the case of `NC(=O)C(Cc1ccccc1)NC(=O)C12CC3CC(CC(C3)C1)C2` (configuration not stated), the “activity change, negative = inhibition” value is reported as 11.1% (inactive).
In the case of `COc1ccc(CCNC(=O)COC(=O)C2CC2C)cc1` (configuration not stated), the “activity change, negative = inhibition” value is reported as -20.6% (inactive).
With `O=C(CNC(=O)c1cccnc1)N/N=C/c1cccnc1` the “activity change, negative = inhibition” value was 32.2% (inactive).
With `Cc1cc(C)c(C#N)c(SCC(=O)N(CC(C)C)C2CCS(=O)(=O)C2)n1` (configuration not stated) the “activity change, negative = inhibition” value was -12.5% (inactive).
With `COc1cc(CNCc2ccc(OC)c3ccccc23)cc(OC)c1OC` the “activity change, negative = inhibition” value was -15.6% (inactive).
With `CCOC(=O)c1c(-c2ccccc2)csc1NC(=S)NC(=O)c1ccccc1` the “activity change, negative = inhibition” value was 38.7% (inactive).
With `O=C(Cc1cccc2ccccc12)Nc1ccc2oc(-c3ccccc3)nc2c1` the “activity change, negative = inhibition” value was -21.5% (inactive).
In the case of `Oc1ccc(-c2cccc(-c3ccc(O)cc3)c2)cc1`, the “activity change, negative = inhibition” value is reported as 40.9% (inactive).
For `O=C(CCS(=O)(=O)c1ccccc1)NC1CCCC1`, the “activity change, negative = inhibition” value was 8.16% (inactive).
With `CCOC(=O)c1c(N)sc2c1CCCC2=O` the “activity change, negative = inhibition” value was 21.3% (inactive).
In the case of `CC(=O)Nc1ccc(NC(=O)C2CCCN2S(=O)(=O)c2cccc(C(F)(F)F)c2)cc1` (configuration not stated), the “activity change, negative = inhibition” value is reported as 6.66% (inactive).
For `Cc1cc(C(=O)CSc2nc(N)cc(=O)[nH]2)c(C)n1Cc1ccco1`, the “activity change, negative = inhibition” value was -25.3% (inactive).
For `CCCOC(=O)c1[nH]c2c(c1C)C(=O)CC(c1cccs1)C2` (configuration not stated), the Potency was 9.28 µM (active).
With `O=C(NC1C2CC3CC(C2)CC1C3)c1ccc(N2CCNCC2)c([N+](=O)[O-])c1` (configuration not stated) the “activity change, negative = inhibition” value was 12.4% (inactive).
With `CC1CN(S(=O)(=O)c2cccc(C(F)(F)F)c2)CN1C(=O)N1CCOCC1` (configuration not stated) the “activity change, negative = inhibition” value was -13% (inactive).
In the case of `COc1ccccc1Nc1nc(N)nc(CSC(=S)N2CCOCC2)n1`, the “activity change, negative = inhibition” value is reported as 14.2% (inactive).
For `Cc1cc(C)n(-c2ccc(NC(=O)C3CCCCN3C(=O)c3cccs3)cc2)n1` (configuration not stated), the “activity change, negative = inhibition” value was 33.4% (inactive).
With `Nc1nc(NCc2ccccc2)n(-c2ccccc2)n1` the “activity change, negative = inhibition” value was 10.3% (inactive).
In the case of `CCCCN(C(=O)c1nn(C)c(=O)c2ccccc12)c1c(N)n(CCC)c(=O)[nH]c1=O`, the “activity change, negative = inhibition” value is reported as 14.7% (inactive).
For `Cc1cccn2c(=O)c3cc(C(=O)NCCN4CCOCC4)c(=N)n(Cc4cccnc4)c3nc12`, the Potency was 7.38 µM (active).
In the case of `COc1cc(NC(=O)C2CCN(c3cnccn3)CC2)cc(OC)c1`, the Potency is reported as 2.62 µM (active).
In the case of `COc1ccc(F)cc1S(=O)(=O)NCC(c1ccc2c(c1)OCO2)N1CCN(C)CC1` (configuration not stated), the “activity change, negative = inhibition” value is reported as -9.2% (inactive).
For `CCc1ccc(C(=O)N2CCN(S(=O)(=O)c3sc(C(=O)O)c(C)c3C(=O)O)CC2)cc1`, the “activity change, negative = inhibition” value was -17.5% (inactive).
For `O=C(Nc1cccc([N+](=O)[O-])c1)c1ccc2c(c1)OCO2`, the “activity change, negative = inhibition” value was 200% (inactive).
With `Cc1ccccc1NC(=O)NCC1CCN(Cc2cccc(Cl)c2)CC1` the “activity change, negative = inhibition” value was 27.4% (inactive).
With `C=CCNC(=S)N1CCc2[nH]c3ccccc3c2C1` the “activity change, negative = inhibition” value was 4.36% (inactive).
For `CC(OC(=O)CCCOc1ccccc1)C(=O)Nc1ccc(Cl)cn1` (configuration not stated), the “activity change, negative = inhibition” value was 0.813% (inactive).
For `O=C(CN1CCCCCC1)Nc1ccc(Cl)cc1F`, the “activity change, negative = inhibition” value was 39.2% (inactive).
For `Cc1cccc(-c2ncc(CN3CCC(CO)(CCCc4ccccc4)CC3)cn2)c1`, the Potency was 9.28 µM (active).
In the case of `O=S(=O)(NCCCN1CCOCC1)c1ccc(F)c(Cl)c1`, the “activity change, negative = inhibition” value is reported as -15.7% (inactive).
For `O=C(O)c1cc(S(=O)(=O)Nc2ccc3cn[nH]c3c2)ccc1Br`, the “activity change, negative = inhibition” value was 12.5% (inactive).
With `C/C(=N\N=C(N)N)c1ccc(Cl)cc1` the Potency was 4.15 µM (active).
For `CCCCCOC(=O)NCCOC(=O)Nc1ccc(C(=O)OCC)cc1`, the Potency was 11.7 µM (active).
With `O=C(CN(C(=O)CCC(=O)Nc1nccs1)c1ccc(F)cc1)NCc1ccc2c(c1)OCO2` the “activity change, negative = inhibition” value was 45.9% (inactive).
In the case of `COC(=O)c1c(NC(=O)CN2CCN(S(=O)(=O)c3ccccc3[N+](=O)[O-])CC2)sc2c1CCC(C)C2` (configuration not stated), the Potency is reported as 9.28 µM (active).

From PubChem BioAssay AID504834 (National Center for Advancing Translational Sciences (NCATS), 2011)
% is set by controls: 0 for no effect and ±100 for the full control effect; potency is the fitted concentration of half-maximal effect.
